Values joined by “and” are separate entries in the source; they are usually repeats but may differ in a detail not shown here. Equal entries are not always repeated. Out of some 5,500 compounds screened, about 2,000 (36%) were called active. Inconclusive results (about 18%) are left out. Rule as the data show it: active = normalized growth mostly below about 0.91 (no sharp cut-off); inconclusive = no clear call, values can overlap the other calls; inactive = mostly above about 0.92. This is one part of the list.
Test: chemical genetic growth profiling, strain panel (AID 1159580);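 also: tested at 20 µM; growth read once vehicle control cultures reached saturation at 30 °C; 1 = growth at the plate median or of vehicle wells; lower values mean less growth of the strain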
Conditions: S. cerevisiae deletion strains, growth OD

Measured: normalized growth

CCCCC[C@H](CC(=O)NO)C(=O)N[C@H](C(=O)N1CCC[C@H]1CO)C(C)C
inactive: locus YAL013W, strain DEP1, hits give low values 0.979 | locus YAL021C, strain ccr4, hits give low values 1.02 | locus YAL026C, strain drs2, hits give low values 1.01 | locus YAL030W, strain snc1, hits give low values 1 | locus YBL061C, strain skt5, hits give low values 1.01 | locus YBR009C, strain hhf1, hits give low values 1.02 | locus YBR021W, strain FUR4, hits give low values 1.04 | locus YBR023C, strain chs3, hits give low values 1.01 | locus YBR171W, strain sec66, hits give low values 1.02 | locus YBR229C, strain ROT2, hits give low values 1 | locus YBR231C, strain swc5, hits give low values 1.02 | locus YBR279W, strain paf1, hits give low values 1.02 | locus YCL011C, strain gbp2, hits give low values 1.01 | locus YCL016C, strain dcc1, hits give low values 1.01 | locus YCL029C, strain bik1, hits give low values 1.02 | locus YCL061C, strain MRC1, hits give low values 1.01 | locus YCL069W, strain vba3, hits give low values 1.01 | locus YCR088W, strain abp1, hits give low values 1.01 | locus YDL005C, strain med2, hits give low values 1.02 | locus YDL035C, strain GPR1, hits give low values 0.989 | locus YDL040C, strain nat1, hits give low values 1.02 | locus YDL074C, strain BRE1, hits give low values 1.02 | locus YDL101C, strain DUN1, hits give low values 1.02 | locus YDL185W, strain tfp1, hits give low values 1.01 | locus YDL192W, strain arf1, hits give low values 1.02 | locus YDR001C, strain nth1, hits give low values 1.01 | locus YDR069C, strain doa4, hits give low values 1.03 | locus YDR101C, strain arx1, hits give low values 1.03 | locus YDR137W, strain rgp1, hits give low values 0.972 | locus YDR150W, strain NUM1, hits give low values 1.02 | locus YDR159W, strain sac3, hits give low values 1.03 | locus YDR162C, strain NBP2, hits give low values 0.988 | locus YDR195W, strain ref2 1 | locus YDR297W, strain sur2, hits give low values 1.02 | locus YDR318W, strain mcm21, hits give low values 1.01 | locus YDR334W, strain swr1, hits give low values 1.01 | locus YDR335W, strain msn5, hits give low values 1.02 | locus YDR388W, hits give low values 1.02 | locus YDR392W, strain spt3, hits give low values 1.04 | locus YDR502C, strain sam2, hits give low values 1 | locus YEL003W, strain gim4, hits give low values 1.02 | locus YEL037C, strain rad23, hits give low values 1 | locus YEL061C, strain CIN8 (second series), hits give low values 1.01 | locus YEL061C, strain CIN8, hits give low values 1.01 | locus YER015W, strain faa2, hits give low values 1.02 | locus YER016W, strain bim1, hits give low values 1.01 | locus YER110C, hits give low values 1.03 | locus YER111C, strain swi4, hits give low values 1.02 | locus YER155C, strain BEM2 (second series), hits give low values 1.02 | locus YER155C, strain BEM2, hits give low values 1.01 | locus YER167W, strain BCK2, hits give low values 0.999 | locus YFR010W, strain ubp6, hits give low values 1.01 | locus YGL078C, strain dbp3, hits give low values 1.02 | locus YGL086W, strain mad1, hits give low values 1.01 | locus YGL167C, strain pmr1, hits give low values 1.01 | locus YGL173C, strain kem1, hits give low values 1.03 | locus YGL227W, strain vid30, hits give low values 1.02 | locus YGL240W, strain doc1, hits give low values 1.03 | locus YGL248W, strain PDE1, hits give low values 1.02 | locus YGL253W, strain hxk2, hits give low values 1.01 | locus YGR078C, strain PAC10, hits give low values 1.01 | locus YGR135W, strain pre9, hits give low values 1.01 | locus YGR252W, strain gcn5, hits give low values 1.02 | locus YHR013C, strain ard1, hits give low values 1.03 | locus YHR027C, strain rpn1, hits give low values 1.02 | locus YHR030C, strain SLT2, hits give low values 1.01 and 0.992 | locus YHR079C, strain IRE1 (second series), hits give low values 1.03 | locus YHR079C, strain IRE1, hits give low values 0.973 | locus YHR094C, strain hxt1, hits give low values 1.01 | locus YHR129C, strain ARP1, hits give low values 1.02 | locus YHR142W, strain chs7, hits give low values 1.01 | locus YHR200W, strain rpn10, hits give low values 1.01 | locus YIL066C, strain RNR3, hits give low values 0.999 | locus YIL073C, strain SPO22, hits give low values 1.06 | locus YIL125W, strain kgd1, hits give low values 1.02 | locus YIR030C, strain dcg1, hits give low values 1.02 | locus YJL092W, strain hpr5, hits give low values 1.01 | locus YJL095W, strain BCK1 (second series), hits give low values 1.02 | locus YJL095W, strain BCK1, hits give low values 1.02 and 0.977 | locus YJL115W, strain asf1, hits give low values 1 | locus YJL129C, strain trk1, hits give low values 1.03 | locus YJL134W, strain LCB3, hits give low values 1.01 | locus YJL154C, strain vps35, hits give low values 1 | locus YJL164C, strain tpk1, hits give low values 1.03 | locus YJL166W, strain qcr8, hits give low values 1.02 | locus YJL168C, strain set2, hits give low values 1.01 | locus YJL187C, strain SWE1 (second series), hits give low values 1.04 | locus YJL187C, strain SWE1, hits give low values 1.02

Source: PubChem BioAssay AID1159580 (chemical genetic matrix, 2015)
